Source: PubChem BioAssay AID504725 (Broad Institute, 2011)
Results with a measured potency or affinity are listed apart. Calls of active or inactive are those of the source. How the calls were made is not given here.

Target: KSHV LANA C-terminal domain (residues 932-1162) binding to LBS DNA (UniProt O40947)
Test: inhibitors of C-LANA binding to LBS DNA, dose response, biochemical, fluorescence polarization, cherry-picked samples (AID 504725)
Conditions: MBP-C-LANA / FAM-LBS DNA fluorescence polarization, percent change from plate compound-well median; series mostly up to 35 µM

Row | SMILES | outcome
1 | O=C1CCCC2=C1C(c1ccc(O)c(O)c1)Nc1ccc3ncccc3c12 (stereo not given) | inactive
2 | Cc1ccsc1/C=N/NC(=O)Cc1ccc(Cl)cc1 | inactive
3 | NNc1nnc2c3cc(F)ccc3n(Cc3ccccc3)c2n1 | inactive
4 | COc1ccc(NS(=O)(=O)c2ccc(C)c(C(=O)N(C)Cc3ccc(OC)cc3OC)c2)cc1 | inactive
5 | COc1cccc(/C=N/NC(=O)C(=O)NCc2cccnc2)c1O | inactive
6 | COc1ccc(/C=C/C(=O)NC(=S)Nc2ccc(S(N)(=O)=O)cc2)cc1 | inactive
7 | COc1ccc(OC)c(NC(=O)c2nnn(Cc3ccc(Br)cc3F)c2N)c1 | inactive
8 | NNC(=S)Nc1ccc(S(=O)(=O)N2CCOCC2)cc1 | inactive
9 | COc1ccc(CCNC(=O)CNC(=O)Cn2ccc3ccccc3c2=O)cc1OC | inactive
10 | O=c1c2c(nc3cc(-c4ccc(F)cc4)[nH]n13)CCC2 | inactive
11 | CCN1/C(=C2/SC(=S)N(NC(C)=O)C2=O)Sc2ccc(OC)cc21 | inactive
12 | CCOC(=O)c1ccc[n+](CC(=O)c2ccc(OC)cc2)c1 | inactive
13 | COc1ccc(CNC(=O)C2CCC(CNC(=O)[C@@H]3Cc4ccccc4CN3)CC2)cc1 (stereo not given in full) | inactive
14 | O=C(/C=C/c1ccco1)Nc1ccccc1C(=O)Nc1cccc(C(=O)O)c1 | inactive
15 | CCOC(=O)c1c(C)nc2cc(C)ccn12 | inactive
16 | Cc1ccc(S(=O)(=O)/N=C/c2ccc(N(C)C)cc2)cc1 | inactive
17 | CCOc1ccc(S(=O)(=O)N(C)c2ccc(OCC(=O)NC3=NCCS3)cc2)cc1 | inactive
18 | Cc1cc(NC(=O)CCC(=O)N(CCC(C)C)C(C(=O)NC2CCCC2)c2cccnc2)no1 (stereo not given) | inactive
19 | COc1ccc(C(=O)N/N=C/c2ccc(OC)c(COc3ccccc3)c2)cc1 | inactive
20 | CN(Cc1cnc2nc(N)nc(N)c2n1)c1ccc(C(=O)NC(CCC(=O)O)C(=O)O)cc1 (stereo not given) | inactive
